test system: Plasmodium falciparum; assay: GSK_TCMDC: Inhibition of Plasmodium falciparum 3D7 in whole red blood cells, using parasite LDH activity as an index of growth. Test compounds present at 2uM; type: functional

SMILES	Inhibition [%]
O=C(Nc1ccc(-c2cccc(-c3nc4cc(C(F)(F)F)ccc4[nH]3)c2)cc1)c1ccoc1	96
N#Cc1ccc(C=Cc2nccc3c2[nH]c2ccccc23)cc1	97
COc1cc2c(cc1S(=O)(=O)c1ccc(NC(=O)Nc3ccc(F)cc3)cc1)CCN(C)CC2.Cl	99
COc1ccc(CCNc2nc(SCc3ccccc3Cl)nc3ccccc23)cc1OC	94
CC(=O)N1CCC(C(=O)Nc2ccc(-c3cccc(-c4nc5cccc(C)c5[nH]4)c3)cc2)CC1	84
COc1ccc(-c2nc3cc4ccccc4nc3[nH]2)c(OCC(O)CNC(C)C)c1.Cl (stereo not given)	98
CCOC(=O)N1CCN(CCCNc2c3ccc(Cl)cc3nc3ccc(OC)cc23)CC1	100
OCCn1c(CNCCCNc2nc3ccccc3[nH]2)cc2c(Cl)cc(Cl)cc21	95
CC1(C)C(N(O)C(=O)Nc2ccc(Cl)c(Cl)c2)N(c2ccc(Cl)c(Cl)c2)C(=O)N1CCc1ccccc1 (stereo not given)	91
COc1cc(Nc2ncnc3cc(OC)c(OC)cc23)cc([N+](=O)[O-])c1.Cl	97
CC(=O)/N=C1\N=C(NC(C)=O)NC(C)(C)N1OCCCOc1ccc(Cl)c(Cl)c1	96
CC(C)CCNc1nc2ccccc2nc1Nc1cccc(C(F)(F)F)c1	98
COc1cc(CNCCCCCCNCc2cc(OC)c(OC)c3ccccc23)c2ccccc2c1OC.CS(=O)(=O)O	100
CC(C)Oc1ccc(C=CC(=O)Nc2noc3ccccc23)cc1	96
Cl.O=c1cc(NCCCNCc2ccc(Cl)c(Cl)c2)[nH]c2ccc(Oc3ccccc3)cc12	92

Source: ChEMBL document CHEMBL1157539, “Thousands of chemical starting points for antimalarial lead identification” (Nature, 2010)
